Measured values published in paper PMC7862700, “An all-to-all approach to the identification of sequence-specific readers for epigenetic DNA modifications on cytosine”.

Experiments:
Assay in all cases: DAPPL (digital affinity profiling via proximity ligation, sequencing); 10 mM Tris-HCl pH 7.5, 50 mM NaCl, 1 mM DTT, 4% glycerol, room temperature, 30 min; GST-TFs on glutathione beads, 16-mer random dsDNA library, 0.1% formaldehyde crosslink after washing; high values mean tight binding
FLI1 = biological target: T1, FLI1 (Homo sapiens, UniProt Q01543 1-452); conditions: protein: recombinant; tags: N-terminal GST; dsDNA, one strand shown
T1 sequence: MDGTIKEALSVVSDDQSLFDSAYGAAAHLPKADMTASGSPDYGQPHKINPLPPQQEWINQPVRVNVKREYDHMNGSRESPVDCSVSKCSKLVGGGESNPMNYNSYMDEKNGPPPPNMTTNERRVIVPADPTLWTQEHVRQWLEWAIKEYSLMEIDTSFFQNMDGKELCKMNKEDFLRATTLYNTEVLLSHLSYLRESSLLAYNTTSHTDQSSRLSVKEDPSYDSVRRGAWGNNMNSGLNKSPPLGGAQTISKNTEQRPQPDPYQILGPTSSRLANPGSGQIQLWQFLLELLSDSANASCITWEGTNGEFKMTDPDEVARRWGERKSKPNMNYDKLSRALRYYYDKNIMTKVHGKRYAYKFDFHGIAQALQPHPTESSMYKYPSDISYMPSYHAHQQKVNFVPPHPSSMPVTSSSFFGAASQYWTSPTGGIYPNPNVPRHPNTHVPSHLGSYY
Summary of the method: (§1)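 Binding signal is given per hexamer as its read frequency for a factor divided by its frequency in the tag-only sample. GST-fused human transcription factors were expressed in yeast, captured on glutathione beads, barcoded with DNA and pooled with that sample, then incubated with 200 nmole of a 16-mer random double-stranded DNA library in Tris/NaCl/DTT/glycerol buffer for 30 min at room temperature. The pools were then washed, crosslinked, proximity-ligated, amplified by PCR and sequenced on an Illumina NextSeq500.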

ELK1 = biological target: T2, ELK1 (Homo sapiens, UniProt P19419 1-428); conditions: protein: recombinant; tags: N-terminal GST; dsDNA, one strand shown
T2 sequence: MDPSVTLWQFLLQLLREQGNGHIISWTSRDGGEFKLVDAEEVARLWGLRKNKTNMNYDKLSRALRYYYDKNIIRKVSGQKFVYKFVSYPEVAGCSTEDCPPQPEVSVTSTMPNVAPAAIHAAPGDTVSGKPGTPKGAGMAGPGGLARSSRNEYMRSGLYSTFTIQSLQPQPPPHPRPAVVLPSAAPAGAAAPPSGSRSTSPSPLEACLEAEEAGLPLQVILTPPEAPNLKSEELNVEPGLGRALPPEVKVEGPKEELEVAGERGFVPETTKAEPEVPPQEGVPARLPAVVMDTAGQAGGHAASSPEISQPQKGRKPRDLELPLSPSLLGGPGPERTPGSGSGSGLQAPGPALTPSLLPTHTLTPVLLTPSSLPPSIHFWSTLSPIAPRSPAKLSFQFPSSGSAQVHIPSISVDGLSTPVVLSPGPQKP
Summary of the method: as §1

GABPA = biological target: T3, GABPA (Homo sapiens, UniProt Q06546 1-454); conditions: protein: recombinant; tags: N-terminal GST; dsDNA, one strand shown
T3 sequence: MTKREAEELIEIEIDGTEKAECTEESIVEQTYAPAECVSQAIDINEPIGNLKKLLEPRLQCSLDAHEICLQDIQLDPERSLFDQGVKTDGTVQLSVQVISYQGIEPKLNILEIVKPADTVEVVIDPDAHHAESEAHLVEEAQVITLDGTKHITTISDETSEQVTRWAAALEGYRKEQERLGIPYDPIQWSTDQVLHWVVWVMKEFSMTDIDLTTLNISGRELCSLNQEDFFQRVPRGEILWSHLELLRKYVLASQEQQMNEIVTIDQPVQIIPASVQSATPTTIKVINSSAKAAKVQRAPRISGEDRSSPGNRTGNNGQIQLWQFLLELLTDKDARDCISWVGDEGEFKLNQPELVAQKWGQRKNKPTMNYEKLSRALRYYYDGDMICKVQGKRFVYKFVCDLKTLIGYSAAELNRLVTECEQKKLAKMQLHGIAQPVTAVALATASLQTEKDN
Summary of the method: as §1

ERG = biological target: T4, ERG (Homo sapiens, UniProt P11308 1-479); conditions: protein: recombinant; tags: N-terminal GST; dsDNA, one strand shown
T4 sequence: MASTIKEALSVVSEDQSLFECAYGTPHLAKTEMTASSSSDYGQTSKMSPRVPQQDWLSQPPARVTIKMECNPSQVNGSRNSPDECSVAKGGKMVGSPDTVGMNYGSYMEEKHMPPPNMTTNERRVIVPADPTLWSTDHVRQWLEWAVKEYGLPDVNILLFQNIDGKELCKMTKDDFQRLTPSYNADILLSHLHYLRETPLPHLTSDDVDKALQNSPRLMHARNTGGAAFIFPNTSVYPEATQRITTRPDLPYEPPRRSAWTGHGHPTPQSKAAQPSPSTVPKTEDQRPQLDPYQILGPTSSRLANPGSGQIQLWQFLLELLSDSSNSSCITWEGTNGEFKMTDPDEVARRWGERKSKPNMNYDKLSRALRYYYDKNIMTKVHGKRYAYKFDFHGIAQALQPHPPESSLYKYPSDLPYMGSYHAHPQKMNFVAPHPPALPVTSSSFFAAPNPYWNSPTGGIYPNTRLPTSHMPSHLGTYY
Summary of the method: as §1

ELF1 = ELF1 (Homo sapiens, UniProt P32519 1-619); conditions: protein: recombinant; tags: N-terminal GST; dsDNA, one strand shown
Chain of ELF1 (P32519 whole entry): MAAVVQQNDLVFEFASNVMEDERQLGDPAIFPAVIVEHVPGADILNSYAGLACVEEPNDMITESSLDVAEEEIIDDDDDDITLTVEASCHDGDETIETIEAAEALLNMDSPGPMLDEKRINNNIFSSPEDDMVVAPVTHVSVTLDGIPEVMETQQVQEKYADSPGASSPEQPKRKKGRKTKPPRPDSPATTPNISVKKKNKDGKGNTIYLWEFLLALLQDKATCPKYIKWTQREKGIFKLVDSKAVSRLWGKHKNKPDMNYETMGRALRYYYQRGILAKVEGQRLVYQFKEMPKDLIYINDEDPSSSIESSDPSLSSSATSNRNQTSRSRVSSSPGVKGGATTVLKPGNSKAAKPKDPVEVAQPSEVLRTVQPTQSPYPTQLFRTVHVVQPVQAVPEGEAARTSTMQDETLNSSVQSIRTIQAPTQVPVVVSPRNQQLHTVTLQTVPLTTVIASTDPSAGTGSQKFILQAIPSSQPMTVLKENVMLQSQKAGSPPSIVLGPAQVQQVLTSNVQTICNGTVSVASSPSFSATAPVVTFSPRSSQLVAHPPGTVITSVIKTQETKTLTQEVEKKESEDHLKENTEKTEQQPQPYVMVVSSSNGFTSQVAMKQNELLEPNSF
Summary of the method: as §1

EHF = biological target: T5, EHF (Homo sapiens, UniProt Q9NZC4 1-300); conditions: protein: recombinant; tags: N-terminal GST; dsDNA, one strand shown
T5 sequence: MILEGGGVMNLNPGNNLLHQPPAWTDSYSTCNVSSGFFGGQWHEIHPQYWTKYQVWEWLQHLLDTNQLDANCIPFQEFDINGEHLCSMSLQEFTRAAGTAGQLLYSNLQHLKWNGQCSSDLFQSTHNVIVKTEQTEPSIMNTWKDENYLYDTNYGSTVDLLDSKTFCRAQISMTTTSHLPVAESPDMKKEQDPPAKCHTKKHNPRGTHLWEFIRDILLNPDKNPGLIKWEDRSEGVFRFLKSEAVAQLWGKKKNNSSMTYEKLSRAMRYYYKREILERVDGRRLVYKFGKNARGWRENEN
Summary of the method: as §1

SPI1 = SPI1 (Homo sapiens, UniProt P17947 1-270); conditions: protein: recombinant; tags: N-terminal GST; dsDNA, one strand shown
Summary of the method: as §1

SPIB = SPIB (Homo sapiens, UniProt Q01892 1-262); conditions: protein: recombinant; tags: N-terminal GST; dsDNA, one strand shown
Chain of SPIB (Q01892 whole entry): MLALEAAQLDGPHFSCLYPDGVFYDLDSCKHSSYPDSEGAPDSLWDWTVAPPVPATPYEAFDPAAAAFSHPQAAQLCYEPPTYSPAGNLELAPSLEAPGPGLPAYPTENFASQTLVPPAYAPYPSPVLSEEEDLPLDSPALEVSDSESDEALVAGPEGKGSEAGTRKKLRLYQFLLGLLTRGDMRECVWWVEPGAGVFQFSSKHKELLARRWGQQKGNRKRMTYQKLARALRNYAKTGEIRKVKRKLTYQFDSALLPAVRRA
Summary of the method: as §1

ELK3 = biological target: T6, ELK3 (Homo sapiens, UniProt P41970 1-407); conditions: protein: recombinant; tags: N-terminal GST; dsDNA, one strand shown
T6 sequence: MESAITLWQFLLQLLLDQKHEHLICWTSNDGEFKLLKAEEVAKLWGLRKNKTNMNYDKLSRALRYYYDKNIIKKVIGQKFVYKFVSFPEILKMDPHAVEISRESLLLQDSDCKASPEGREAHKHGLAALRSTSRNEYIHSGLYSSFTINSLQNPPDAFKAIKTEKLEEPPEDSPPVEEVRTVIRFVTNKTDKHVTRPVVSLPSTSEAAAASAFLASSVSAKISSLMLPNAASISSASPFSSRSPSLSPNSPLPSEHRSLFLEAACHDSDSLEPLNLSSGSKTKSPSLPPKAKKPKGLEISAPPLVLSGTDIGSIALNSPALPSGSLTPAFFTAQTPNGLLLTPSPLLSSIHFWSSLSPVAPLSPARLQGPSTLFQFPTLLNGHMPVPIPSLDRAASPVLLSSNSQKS
Summary of the method: as §1

FEV = biological target: T7, FEV (Homo sapiens, UniProt Q99581 1-238); conditions: protein: recombinant; tags: N-terminal GST; dsDNA, one strand shown
T7 sequence: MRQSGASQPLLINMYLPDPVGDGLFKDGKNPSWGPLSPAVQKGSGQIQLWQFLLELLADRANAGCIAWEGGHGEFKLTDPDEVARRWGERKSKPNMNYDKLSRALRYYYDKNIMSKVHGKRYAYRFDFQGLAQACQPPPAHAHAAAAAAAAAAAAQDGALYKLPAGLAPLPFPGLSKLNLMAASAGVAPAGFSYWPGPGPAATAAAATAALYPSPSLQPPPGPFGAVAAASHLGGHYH
Summary of the method: as §1

ETV5 = ETV5 (Homo sapiens, UniProt P41161 1-510); conditions: protein: recombinant; tags: N-terminal GST; dsDNA, one strand shown
Chain of ETV5 (P41161 whole entry): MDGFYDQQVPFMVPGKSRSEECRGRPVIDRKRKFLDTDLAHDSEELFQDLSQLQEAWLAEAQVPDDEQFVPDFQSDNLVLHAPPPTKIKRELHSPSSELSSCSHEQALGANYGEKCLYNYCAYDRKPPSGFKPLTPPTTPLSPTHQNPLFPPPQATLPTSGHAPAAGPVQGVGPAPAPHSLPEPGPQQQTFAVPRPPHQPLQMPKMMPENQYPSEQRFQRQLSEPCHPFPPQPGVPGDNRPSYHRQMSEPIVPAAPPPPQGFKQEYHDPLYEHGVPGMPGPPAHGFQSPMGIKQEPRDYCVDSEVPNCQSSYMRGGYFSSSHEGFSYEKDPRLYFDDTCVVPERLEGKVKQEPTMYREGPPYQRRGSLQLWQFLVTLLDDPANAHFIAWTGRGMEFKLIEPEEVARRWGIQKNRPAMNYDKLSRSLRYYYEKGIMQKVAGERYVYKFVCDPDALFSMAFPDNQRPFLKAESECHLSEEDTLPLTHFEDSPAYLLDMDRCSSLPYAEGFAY
Summary of the method: as §1

HSF1 = HSF1 (Homo sapiens, UniProt Q00613 1-529); conditions: protein: recombinant; tags: N-terminal GST; chain copies: 3; dsDNA, one strand shown
Chain of HSF1 (Q00613 whole entry): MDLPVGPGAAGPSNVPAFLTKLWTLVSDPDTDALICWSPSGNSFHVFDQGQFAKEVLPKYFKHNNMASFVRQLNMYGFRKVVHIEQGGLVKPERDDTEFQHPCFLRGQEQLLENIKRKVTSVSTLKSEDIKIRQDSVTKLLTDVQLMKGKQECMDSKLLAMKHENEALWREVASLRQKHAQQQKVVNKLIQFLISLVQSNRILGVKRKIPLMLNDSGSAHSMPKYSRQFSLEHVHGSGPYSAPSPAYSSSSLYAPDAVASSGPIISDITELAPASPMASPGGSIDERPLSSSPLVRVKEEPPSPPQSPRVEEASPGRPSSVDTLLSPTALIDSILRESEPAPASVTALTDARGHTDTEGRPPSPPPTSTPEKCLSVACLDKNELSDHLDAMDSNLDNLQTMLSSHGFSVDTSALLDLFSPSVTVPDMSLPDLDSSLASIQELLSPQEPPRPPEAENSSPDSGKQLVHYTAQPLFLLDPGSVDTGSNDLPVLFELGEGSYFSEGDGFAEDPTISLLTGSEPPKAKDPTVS
Summary of the method: as §1

SPIC = biological target: T8, SPIC (Homo sapiens, UniProt Q8N5J4 1-248); conditions: protein: recombinant; tags: N-terminal GST; dsDNA, one strand shown
T8 sequence: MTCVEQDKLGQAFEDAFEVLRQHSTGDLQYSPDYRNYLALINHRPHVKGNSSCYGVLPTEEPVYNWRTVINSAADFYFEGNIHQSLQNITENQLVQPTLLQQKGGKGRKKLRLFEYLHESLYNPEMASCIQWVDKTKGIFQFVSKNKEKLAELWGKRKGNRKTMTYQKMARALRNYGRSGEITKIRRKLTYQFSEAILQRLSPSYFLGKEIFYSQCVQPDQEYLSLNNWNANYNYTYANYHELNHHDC
Summary of the method: as §1

ELF4 = ELF4 (Homo sapiens, UniProt Q99607 1-663); conditions: protein: recombinant; tags: N-terminal GST; dsDNA, one strand shown
Chain of ELF4 (Q99607 whole entry): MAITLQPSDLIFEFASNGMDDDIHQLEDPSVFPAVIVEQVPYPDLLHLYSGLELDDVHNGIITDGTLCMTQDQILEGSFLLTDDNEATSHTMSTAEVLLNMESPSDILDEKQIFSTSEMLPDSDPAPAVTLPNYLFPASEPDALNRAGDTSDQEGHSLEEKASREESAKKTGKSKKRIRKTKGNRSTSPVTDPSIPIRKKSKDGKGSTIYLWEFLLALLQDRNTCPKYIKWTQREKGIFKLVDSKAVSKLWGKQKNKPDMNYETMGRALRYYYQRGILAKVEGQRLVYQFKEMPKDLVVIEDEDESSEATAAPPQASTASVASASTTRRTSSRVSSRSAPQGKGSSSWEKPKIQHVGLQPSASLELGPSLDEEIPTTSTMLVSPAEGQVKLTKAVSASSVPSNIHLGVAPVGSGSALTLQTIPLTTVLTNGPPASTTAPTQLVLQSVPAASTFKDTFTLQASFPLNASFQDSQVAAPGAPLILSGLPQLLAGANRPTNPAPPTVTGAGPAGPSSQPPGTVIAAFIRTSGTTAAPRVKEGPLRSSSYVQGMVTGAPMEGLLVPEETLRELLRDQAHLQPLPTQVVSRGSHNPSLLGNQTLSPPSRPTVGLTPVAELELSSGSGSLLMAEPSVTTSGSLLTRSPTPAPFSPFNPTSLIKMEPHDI
Summary of the method: as §1

ELK4 = biological target: T9, ELK4 (Homo sapiens, UniProt P28324-2 1-405); conditions: protein: recombinant; tags: N-terminal GST; dsDNA, one strand shown
T9 sequence: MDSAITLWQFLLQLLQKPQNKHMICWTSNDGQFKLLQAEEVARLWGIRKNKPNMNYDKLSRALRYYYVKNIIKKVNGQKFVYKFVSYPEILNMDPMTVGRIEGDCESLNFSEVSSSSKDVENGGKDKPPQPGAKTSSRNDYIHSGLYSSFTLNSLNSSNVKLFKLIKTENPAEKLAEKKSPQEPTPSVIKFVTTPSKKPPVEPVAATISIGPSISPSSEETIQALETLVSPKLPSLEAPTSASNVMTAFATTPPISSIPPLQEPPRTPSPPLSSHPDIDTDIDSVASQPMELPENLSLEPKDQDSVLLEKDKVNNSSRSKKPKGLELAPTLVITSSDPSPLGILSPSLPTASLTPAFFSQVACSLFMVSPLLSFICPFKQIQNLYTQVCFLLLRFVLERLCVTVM
Summary of the method: as §1

ETV2 = biological target: T10, ETV2 (Homo sapiens, UniProt O00321 1-342); conditions: protein: recombinant; tags: N-terminal GST; dsDNA, one strand shown
T10 sequence: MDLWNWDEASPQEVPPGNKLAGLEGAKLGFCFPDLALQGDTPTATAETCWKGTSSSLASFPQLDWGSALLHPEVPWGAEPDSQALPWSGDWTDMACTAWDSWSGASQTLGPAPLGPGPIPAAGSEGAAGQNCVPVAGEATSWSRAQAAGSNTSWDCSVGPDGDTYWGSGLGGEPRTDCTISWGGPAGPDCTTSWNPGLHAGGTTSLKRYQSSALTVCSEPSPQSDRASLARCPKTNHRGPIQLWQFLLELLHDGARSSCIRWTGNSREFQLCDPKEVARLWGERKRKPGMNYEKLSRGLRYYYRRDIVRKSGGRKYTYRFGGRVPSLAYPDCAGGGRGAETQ
Summary of the method: as §1

ELF3 = biological target: T11, ELF3 (Homo sapiens, UniProt P78545 1-371); conditions: protein: recombinant; tags: N-terminal GST; dsDNA, one strand shown
T11 sequence: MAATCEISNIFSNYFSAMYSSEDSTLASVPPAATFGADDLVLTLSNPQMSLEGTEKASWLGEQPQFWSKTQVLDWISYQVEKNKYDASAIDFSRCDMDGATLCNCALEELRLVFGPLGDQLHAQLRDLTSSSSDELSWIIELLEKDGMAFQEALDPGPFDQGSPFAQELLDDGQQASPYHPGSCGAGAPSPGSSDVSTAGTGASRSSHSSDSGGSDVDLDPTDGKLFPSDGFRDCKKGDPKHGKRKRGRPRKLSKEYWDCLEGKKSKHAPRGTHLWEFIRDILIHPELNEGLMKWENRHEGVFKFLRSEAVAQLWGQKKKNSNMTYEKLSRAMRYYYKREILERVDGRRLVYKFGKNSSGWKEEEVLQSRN
Summary of the method: as §1

CRX = CRX (Homo sapiens, UniProt O43186 1-299); conditions: protein: recombinant; tags: N-terminal GST; dsDNA, one strand shown
Chain of CRX (O43186 whole entry): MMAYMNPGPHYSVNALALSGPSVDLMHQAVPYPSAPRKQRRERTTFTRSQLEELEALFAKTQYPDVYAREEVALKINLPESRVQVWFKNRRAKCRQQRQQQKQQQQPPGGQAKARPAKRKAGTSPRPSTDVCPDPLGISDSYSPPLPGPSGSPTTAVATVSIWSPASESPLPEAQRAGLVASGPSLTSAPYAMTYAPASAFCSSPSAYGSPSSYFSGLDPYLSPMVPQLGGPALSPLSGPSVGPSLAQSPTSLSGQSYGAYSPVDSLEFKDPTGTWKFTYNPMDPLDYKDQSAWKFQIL
Summary of the method: as §1

ETV1 = ETV1 (Homo sapiens, UniProt P50549 1-477); conditions: protein: recombinant; tags: N-terminal GST; dsDNA, one strand shown
Chain of ETV1 (P50549 whole entry): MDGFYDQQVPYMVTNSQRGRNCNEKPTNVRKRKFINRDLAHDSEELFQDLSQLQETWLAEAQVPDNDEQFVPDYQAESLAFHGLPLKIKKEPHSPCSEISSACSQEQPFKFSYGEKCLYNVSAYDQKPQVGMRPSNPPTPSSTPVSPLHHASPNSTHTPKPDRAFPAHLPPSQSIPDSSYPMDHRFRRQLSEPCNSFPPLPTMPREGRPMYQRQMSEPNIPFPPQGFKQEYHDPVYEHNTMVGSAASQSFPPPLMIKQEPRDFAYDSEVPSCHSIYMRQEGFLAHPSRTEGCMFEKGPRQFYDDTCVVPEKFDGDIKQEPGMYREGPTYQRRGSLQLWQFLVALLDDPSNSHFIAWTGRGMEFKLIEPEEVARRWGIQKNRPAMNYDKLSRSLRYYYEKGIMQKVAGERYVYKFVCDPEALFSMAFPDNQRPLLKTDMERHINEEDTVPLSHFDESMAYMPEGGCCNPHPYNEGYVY
Summary of the method: as §1

For CTATTC, the binding signal (FLI1) was 1.33 fold enrichment (6-mer frequency, TF over GST control), the binding signal (ELK1) was 1.34 fold enrichment (6-mer frequency, TF over GST control) and the binding signal (GABPA) was 1.34 fold enrichment (6-mer frequency, TF over GST control). For the same sequence, the binding signal (ERG) was 1.35 fold enrichment (6-mer frequency, TF over GST control), the binding signal (ELF1) was 1.42 fold enrichment (6-mer frequency, TF over GST control) and the binding signal (EHF) was 1.42 fold enrichment (6-mer frequency, TF over GST control). For the same sequence, the binding signal (SPI1) was 1.29 fold enrichment (6-mer frequency, TF over GST control), the binding signal (SPIB) was 1.23 fold enrichment (6-mer frequency, TF over GST control) and the binding signal (ELK3) was 1.13 fold enrichment (6-mer frequency, TF over GST control). The binding signal (FEV) was 1.28 fold enrichment (6-mer frequency, TF over GST control), the binding signal (ETV5) was 1.35 fold enrichment (6-mer frequency, TF over GST control) and the binding signal (HSF1) was 1.57 fold enrichment (6-mer frequency, TF over GST control). For the same sequence, the binding signal (SPIC) was 1.49 fold enrichment (6-mer frequency, TF over GST control), the binding signal (ELF4) was 1.26 fold enrichment (6-mer frequency, TF over GST control) and the binding signal (ELK4) was 1.32 fold enrichment (6-mer frequency, TF over GST control). For the same sequence, the binding signal (ETV2) was 1.37 fold enrichment (6-mer frequency, TF over GST control), the binding signal (ELF3) was 1.38 fold enrichment (6-mer frequency, TF over GST control) and the binding signal (CRX) was 1.16 fold enrichment (6-mer frequency, TF over GST control). For the same sequence, the binding signal (ETV1) was 1.28 fold enrichment (6-mer frequency, TF over GST control).
